Assay outcomes from PubChem BioAssay.
Compounds with a hit are over-represented: about 3.8% of the library has one in this group of screens.
GALK inhibitor: GALK (human) enzyme inhibition; Potency, µM (doses to about 57.5 µM), inactives show at the top dose activity, negative = inhibition, actives largely listed as inhibitors; recombinant GALK, Kinase-Glo ATP luminescence, 1 h; P51570; AID 1347072; 44,000 tested, under 10 active;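 further: plate controls were full GALK reaction for no effect and reaction lacking GALK for full effect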
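5 nM GALK; 35 uM ATP; 100 uM D-galactose; 20 mM HEPES pH 8.0, 5 mM MgCl2, 60 mM NaCl, 1 mM DTT, 0.01% BSA; 1 h RT; Kinase-Glo Plus luminescence.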
NTMT1 inhibitor: inhibitors of human N-terminal methyltransferase NTMT1; AID 1645870; NTMT1 MTase-Glo SAH luminescence, purified enzyme; actives 2.5% (n = 59,000); Potency, µM (titrated, usually from 114 µM), for the others: top-dose activity change, negative = inhibition, actives largely listed as inhibitors;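 further: potency means the concentration at half of the fitted maximal effect; plate controls were DMSO vehicle for no effect and no enzyme for full effect; nearly all actives have a fitted effect of over 65% in size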
Target sequence (Q9BV86 whole entry, looked up): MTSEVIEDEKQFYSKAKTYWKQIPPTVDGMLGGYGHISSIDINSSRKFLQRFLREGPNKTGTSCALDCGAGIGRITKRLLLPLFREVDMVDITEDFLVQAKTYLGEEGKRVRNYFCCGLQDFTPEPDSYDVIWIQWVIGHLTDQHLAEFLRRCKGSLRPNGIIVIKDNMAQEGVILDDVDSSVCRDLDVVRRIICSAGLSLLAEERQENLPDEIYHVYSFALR
PTAP-TSG101 blk: inhibitors of HIV-1 PTAP binding to human TSG101, validation. Q99816. Fluorescence polarization, FITC-PTAP peptide/Tsg101, 20 min. Potency, µM (highest dose often 115 µM), most hits filed as inhibitors. 44,000 tested, under 10 active; further: potency means the concentration at half of the fitted maximal effect; 0% is about no effect
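qHTS FP binding, 20 min r.t.: 10 uM Tsg101 domain + 50 nM FITC-PTAP peptide, pH 7.5 HEPES buffer with TCEP and EDTA.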
B2AR arrestin ag: ADRB2 beta-arrestin recruitment. P07550. Potency, µM (top dose mostly 46.1 µM), most hits filed as activators. HTLA Tango cells, beta-arrestin recruitment, luciferase luminescence, 18 h. 44,000 tested, under 10 active. AID 1347077;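 further: potency means the concentration at half of the fitted maximal effect; 0% = DMSO and full agonism = EC100 isoproterenol or metaproterenol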
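Tango cells expressing recombinant beta2-AR and beta-arrestin were treated with compounds (up to 46 microM titration) in DMEM with 1% FBS for 18 hr at 37 degrees C. Beta-arrestin recruitment drove tTA-dependent luciferase, read by luminescence; curves were fitted and classed.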
GPR32 ag: activates human resolvin D1 receptor GPR32; O75388; CHO-K1 GPR32 beta-arrestin PathHunter luminescence, 90 min; zero percent set by DMSO-only wells; activation, % at 76.9 µM; actives 2.5% (n = 48,000); AID 1346428;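 active means activation of at least 60% and not above a set upper limit, about 1 call in 100 departs from these limits; inconclusive means activation of 40% to 60%, or above that upper limit; inactive means activation under 40%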; further: 0% is about no effect
Target sequence (O75388 whole entry, looked up): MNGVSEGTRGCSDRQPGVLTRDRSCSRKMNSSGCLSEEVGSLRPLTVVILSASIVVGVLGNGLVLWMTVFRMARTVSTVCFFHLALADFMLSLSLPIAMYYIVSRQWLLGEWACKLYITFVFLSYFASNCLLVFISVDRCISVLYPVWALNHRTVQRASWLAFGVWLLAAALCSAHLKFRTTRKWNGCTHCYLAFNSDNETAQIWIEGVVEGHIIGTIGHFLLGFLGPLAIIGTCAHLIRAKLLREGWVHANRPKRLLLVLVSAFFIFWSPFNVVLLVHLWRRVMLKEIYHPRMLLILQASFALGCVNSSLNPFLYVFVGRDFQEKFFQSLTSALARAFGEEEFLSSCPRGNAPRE
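CHO-K1 cells stably expressing ProLink-tagged GPR32 and Enzyme Activator-tagged beta-arrestin were seeded at 2,500 cells/well overnight, exposed to compounds for 90 min at 37 °C, then read by beta-Gal complementation chemiluminescence after 1 h detection reagent.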
SKOV3 invasion: blocks SKOV3ip1 adhesion and invasion in omental model | AID 1963576 | Potency, µM (series often up to 45.8 µM), without a hit: top-dose activity change, negative = inhibition, usual class: inhibitors | actives 0.1% (n = 46,000) | SKOV3ip1-GFP adhesion/invasion on 3D omental model, fluorescence;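 further: potency means the concentration at half of the fitted maximal effect; plate controls were DMSO wells for no effect and tomatine positive control wells for full effect; nearly all actives have a fitted effect of over 65% in size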
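Adhesion/invasion was scored as fixed GFP-labeled SKOV3ip1 cell counts (488/509 nm), normalized to DMSO and tomatine controls. Cancer cells in serum-free medium, with four compound doses (0.36-46 umol/L), sat 2 hr at RT then 16 hr at 37 C on a 48 hr fibroblast/mesothelial/ECM culture.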
DYRK1A inh: blocks recombinant human DYRK1A kinase activity. shares compounds with NTMT1 inhibitor. AID 2705. recombinant DYRK1A, Kinase-Glo ATP depletion luminescence. actives 80% (n = 100). Potency, µM (titrated, usually from 76.9 µM), without a hit: at the highest dose activity change, negative = inhibition, usual class: inhibitors
CLK4 KinaseGlo: inhibits human CLK4 kinase in Kinase-Glo confirmation; shares compounds with NTMT1 inhibitor; recombinant Clk4, Kinase-Glo ATP luminescence, 4.5 h; Potency, µM (top dose mostly 76.9 µM), inactives show top-dose activity, negative = inhibition, usual class: inhibitors; actives 90% (n = 90)
USP2 K63 confirm: USP2a inhibition confirmed on K63 diubiquitin; AID 652172; actives 80% (n = 30); Potency, µM (top dose mostly 57.5 µM), inactives show at the top dose activity change, negative = inhibition, most hits filed as inhibitors; USP2 cleavage of DiUb K63-3IQF, fluorescence kinetic; shares compounds with NTMT1 inhibitor
Casp6 inh: selectivity of USP2a inhibitors: human caspase-6 inhibition | shares compounds with NTMT1 inhibitor | Caspase 6 enzyme, Caspase-Glo 6 luminescence | activity change, negative = inhibition, % at 46.1 µM | 30 tested, under 10 active | AID 652277
NNMT counter: counter-screen for NTMT1 inhibitors: human NNMT inhibition | AID 1645878 | Potency, µM (highest dose often 57.1 µM), for the others: at the top dose activity, negative = inhibition, hits mostly inhibitors | actives 10% (n = 120) | NNMT MTase-Glo luminescence, SAH detection | shares compounds with NTMT1 inhibitor
The depositor's hits bear a star; i = inactive; ? = inconclusive; / = no result shown; [ ] = dose if it differs, or a comment. Unless noted, the call rests on the fitted dose curve; in most records, active means well fitted curve in the direction sought with a large enough effect; inconclusive means small, poorly fitted or top-dose-only effect, or another doubt; inactive means no such curve, though single readings can be large; an effect the other way counts as inactive or inconclusive.

SMILES	GALK inhibitor	NTMT1 inhibitor	PTAP-TSG101 blk	B2AR arrestin ag	GPR32 ag	SKOV3 invasion	DYRK1A inh	others
Cc1occc1-c1ccc2ncnc(NCc3ncc[nH]3)c2c1	/	-11.8%	/	/	/	/	2.32µM*
Cc1ccc(CNc2ncnc3ccc(-c4ccoc4C)cc23)o1	/	?	/	/	/	/	4.63µM*
C[C@H]1CO[C@@H]2Cn3cc(C(=O)NCc4ccc(F)cc4F)c(=O)c(O)c3C(=O)N12	/	3.5%[57.5 µM]	/	/	/	/	/
COc1cccc(-c2nnc(-c3ccccc3NC(=O)c3ccc(F)cc3F)o2)c1	3.3%	4.4%	i	i	-20.1	1.3%	/
CCOC(=O)c1ccc(-c2ccc3ncnc(NCc4ccc(C)o4)c3c2)o1	/	?	/	/	/	/	5.82µM*
Cc1csc(CNc2ncnc3ccc(-c4ccoc4)cc23)c1	/	-10.6%	/	/	/	/	/
Cc1cc(=O)oc2c(C=O)c(O)ccc12	/	9.2%[57.5 µM]	/	/	/	/	/
CCOc1cc(C2CC(=O)Nc3cc4c(cc32)OCCO4)ccc1O (stereo unspecified)	-0.2%	-2.5%	i	i	-24.9	-2.3%	/
Cc1ccc2nc(-c3ccc(Cl)c(NC(=O)c4cccnc4)c3)oc2c1	8.4%	16.0%	i	i	5.4	i	/
CCOC(=O)c1ccoc1-c1ccc2ncnc(NCc3ncc[nH]3)c2c1	/	10.5%	/	/	/	/	?
O=C(Nc1ccc(S(=O)(=O)Nc2nccs2)cc1)c1cc(-c2ccccc2)nc2ccccc12	/	-18.6%	/	/	/	/	/	USP2 K63 confirm=1.72µM*;Casp6 inh=-1.8
CC(=O)Nc1ccc(S(=O)(=O)Nc2nccs2)cc1	/	28.5%	/	/	/	/	/	USP2 K63 confirm=-1.3%;Casp6 inh=-28.0
CC(C)c1ccc(-c2cc(=O)c3ccccc3o2)cc1	/	0.1%[57.5 µM]	/	/	/	/	/
O=C(Nc1noc2ccccc12)c1cccc(Cl)c1Cl	10.3%	-4.9%	i	i	-6.0	i	/
COc1cccc(CNC(=O)Cn2c(=O)oc3cc(S(=O)(=O)N4CCC(C)CC4)ccc32)c1	9.1%	-8.2%	i	i	12.4	i	/
COc1ccc2cc3cc(C(=O)N4CCN(c5cccc(C(F)(F)F)c5)CC4)sc3nc2c1	1.0%	5.6%	i	i	4.1	10.7%	/
COc1cccc(Nc2ncc3ncc(=O)n(C)c3n2)c1	/	/	/	/	/	/	/	CLK4 KinaseGlo=0.923µM*
CCCC1(CCC)CCC2(CCN(CCCN(CC)CC)C2)CC1	/	22.4µM*	/	/	/	/	/	NNMT counter=-15.1%
Cc1nc(CNc2ncnc3ccc(-c4ccoc4)cc23)cs1	/	?	/	/	/	/	3.68µM*
